According to PubChem BioAssay AID2810 (NMMLSC, 2010):
Screen size: about 1,200 compounds; about 65 (5%) were called active.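 How the source made its calls: active means at either tested dose, response and 90th-percentile vesicle-stain brightness of CD8 cells under set limits and under 9% cells vesicle-bound; inactive means the rest.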 The sample as a whole holds a higher share of actives than the screen did.

Test: modulators of CD8 T cell-vesicle binding, confirmation, cherry-picked primary hits, two concentrations (AID 2810);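 on percent response (vesicle binding): ratio of mean FL2 vesicle stain of CD8+ cells to that row's control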
Conditions: 2C CD8+ T cell-vesicle binding, flow cytometry; for double positive events: CD8+/vesicle+ events
[1] = at 15.4 µM, stronger effect = lower value

SMILES: Nc1ccccc1C(=O)N/N=C1\C2CN3CCN(C2)CC1(c1ccccc1)C3
- double positive events (at 7.7 µM): 20%
- double positive events [1]: 18.6%
- percent response (vesicle binding) [1]: 176% (inactive)
- percent response (vesicle binding) (response, at 7.7 µM): 839%

SMILES: CCOCC(=O)Nc1ccc(S(=O)(=O)N2CCC(c3nc4ccccc4[nH]3)CC2)cc1
- double positive events (at 7.7 µM): 7.3%
- double positive events [1]: 21.4%
- percent response (vesicle binding) [1]: 156% (inactive)
- percent response (vesicle binding) (response, at 7.7 µM): 124%

SMILES: O=S(=O)(NN=C1CCCCCCC1)c1ccc(Br)cc1
- double positive events (at 7.7 µM): 13.7%
- double positive events [1]: 7.3%
- percent response (vesicle binding) [1]: 144% (inactive)
- percent response (vesicle binding) (response, at 7.7 µM): 120%

SMILES: Cc1ccc(S(=O)(=O)Nc2c3ccccc3nc(=O)n2-c2ccccc2)cc1
- double positive events (at 7.7 µM): 21.4%
- double positive events [1]: 7.9%
- percent response (vesicle binding) [1]: 50.6% (active)
- percent response (vesicle binding) (response, at 7.7 µM): 180%

SMILES: Cc1ccc(C(=O)OCC(=O)NC2CCCCC2)o1
- double positive events (at 7.7 µM): 35.5%
- double positive events [1]: 14%
- percent response (vesicle binding) [1]: 244% (inactive)
- percent response (vesicle binding) (response, at 7.7 µM): 265%

SMILES: Cc1cccc(C)c1OCc1nnc(NC(=O)CSc2ccc(Cl)cc2)s1
- double positive events (at 7.7 µM): 31.8%
- double positive events [1]: 24.4%
- percent response (vesicle binding) [1]: 211% (inactive)
- percent response (vesicle binding) (response, at 7.7 µM): 221%

SMILES: COc1ccc(C(=O)NNC(=O)CSc2nnnn2C)cc1
- double positive events (at 7.7 µM): 13.8%
- double positive events [1]: 1.8%
- percent response (vesicle binding) [1]: 19.1% (active)
- percent response (vesicle binding) (response, at 7.7 µM): 160%

SMILES: C=CCn1c(C)cc(-c2csc(NCC)n2)c1C
- double positive events (at 7.7 µM): 11.2%
- double positive events [1]: 24.9%
- percent response (vesicle binding) [1]: 196% (inactive)
- percent response (vesicle binding) (response, at 7.7 µM): 160%

SMILES: CC(OC(=O)c1ccc2c(c1)C(=O)N(Cc1ccncc1)C2=O)C(=O)Nc1cccc(Cl)c1Cl (stereo not given)
- double positive events (at 7.7 µM): 16.7%
- double positive events [1]: 30.5%
- percent response (vesicle binding) [1]: 343% (inactive)
- percent response (vesicle binding) (response, at 7.7 µM): 266%

SMILES: CCCNC(=O)c1nc2ncc(Br)cn2n1
- double positive events (at 7.7 µM): 15.3%
- double positive events [1]: 1%
- percent response (vesicle binding) [1]: 43% (active)
- percent response (vesicle binding) (response, at 7.7 µM): 231%

SMILES: Cc1cc([N+](=O)[O-])nn1CC(=O)Nc1nccs1
- double positive events (at 7.7 µM): 35%
- double positive events [1]: 19.6%
- percent response (vesicle binding) [1]: 221% (inactive)
- percent response (vesicle binding) (response, at 7.7 µM): 201%

SMILES: COc1ccc(NC(=O)Cc2ccc(C)c(C)c2)cc1S(=O)(=O)N1CCCCC1
- double positive events (at 7.7 µM): 37.7%
- double positive events [1]: 10.7%
- percent response (vesicle binding) [1]: 257% (inactive)
- percent response (vesicle binding) (response, at 7.7 µM): 649%

SMILES: COc1ccccc1CNC(=O)CN(Cc1ccc(Cl)cc1)S(C)(=O)=O
- double positive events (at 7.7 µM): 25.3%
- double positive events [1]: 7.2%
- percent response (vesicle binding) [1]: 127% (inactive)
- percent response (vesicle binding) (response, at 7.7 µM): 441%

SMILES: COc1ccc([C@H]2CC(=O)C=C(c3ccc(OC)nc3)C2)cc1
- double positive events (at 7.7 µM): 14.2%
- double positive events [1]: 9.6%
- percent response (vesicle binding) [1]: 212% (inactive)
- percent response (vesicle binding) (response, at 7.7 µM): 129%

SMILES: O=C(COC(=O)C1(c2cccc(F)c2)CCCC1)NCc1ccc2c(c1)OCO2
- double positive events (at 7.7 µM): 15.2%
- double positive events [1]: 3.1%
- percent response (vesicle binding) [1]: 106% (inactive)
- percent response (vesicle binding) (response, at 7.7 µM): 82.7%

SMILES: CC(=O)c1ccc(OCc2cc(C(=O)N3CCCCC3c3cccnc3)no2)cc1 (stereo not given)
- double positive events (at 7.7 µM): 18.2%
- double positive events [1]: 21.2%
- percent response (vesicle binding) [1]: 171% (inactive)
- percent response (vesicle binding) (response, at 7.7 µM): 229%

SMILES: CCN(CC)CCNC(=O)CCCNC(=O)Cn1cnc2sc(C)c(C)c2c1=O
- double positive events (at 7.7 µM): 39.3%
- double positive events [1]: 4.7%
- percent response (vesicle binding) [1]: 131% (inactive)
- percent response (vesicle binding) (response, at 7.7 µM): 375%

SMILES: Cc1cc(C)cc(NC(=O)C(=O)NCCCN2CCCC2=O)c1
- double positive events (at 7.7 µM): 10%
- double positive events [1]: 9.4%
- percent response (vesicle binding) [1]: 138% (inactive)
- percent response (vesicle binding) (response, at 7.7 µM): 150%

SMILES: CCOc1ccccc1NC(=O)c1ccc(F)c(S(=O)(=O)N2CCC3(CC2)OCCO3)c1
- double positive events (at 7.7 µM): 16.8%
- double positive events [1]: 14.7%
- percent response (vesicle binding) [1]: 94.2% (inactive)
- percent response (vesicle binding) (response, at 7.7 µM): 132%

SMILES: COc1ccc(NC(=O)Nc2c(O)ccc3ccccc23)cc1
- double positive events (at 7.7 µM): 5.2%
- double positive events [1]: 17.7%
- percent response (vesicle binding) [1]: 132% (inactive)
- percent response (vesicle binding) (response, at 7.7 µM): 173%

SMILES: Cc1cccc(NS(=O)(=O)c2ccc(Oc3ccccc3)cc2)n1
- double positive events (at 7.7 µM): 19.3%
- double positive events [1]: 10.1%
- percent response (vesicle binding) [1]: 148% (inactive)
- percent response (vesicle binding) (response, at 7.7 µM): 86.6%

SMILES: CCCOc1ccc(C2=CC(=O)C[C@H](c3ccc(OC)cc3)C2)cc1
- double positive events (at 7.7 µM): 11%
- double positive events [1]: 10.3%
- percent response (vesicle binding) [1]: 69.4% (inactive)
- percent response (vesicle binding) (response, at 7.7 µM): 126%

SMILES: COc1ccc(NCc2nc3ccccc3n2CCOc2ccccc2)cc1
- double positive events (at 7.7 µM): 35.8%
- double positive events [1]: 10.6%
- percent response (vesicle binding) [1]: 221% (inactive)
- percent response (vesicle binding) (response, at 7.7 µM): 261%

SMILES: CCOC(=O)N1CCN(C(=O)c2ccc(N3CCCC3=O)cc2)CC1
- double positive events (at 7.7 µM): 9.7%
- double positive events [1]: 22.5%
- percent response (vesicle binding) [1]: 213% (inactive)
- percent response (vesicle binding) (response, at 7.7 µM): 150%

SMILES: COC(=O)[C@]1(C)N[C@H](CN(C)S(=O)(=O)c2ccc(OC(F)(F)F)cc2)[C@@H]2C(=O)N(C)C(=O)[C@@H]21
- double positive events (at 7.7 µM): 9.2%
- double positive events [1]: 26.1%
- percent response (vesicle binding) [1]: 907% (inactive)
- percent response (vesicle binding) (response, at 7.7 µM): 443%

SMILES: Cc1noc(C)c1C(=O)OC(C)C(=O)N1CCc2ccccc21 (stereo not given)
- double positive events (at 7.7 µM): 28.5%
- double positive events [1]: 4.4%
- percent response (vesicle binding) [1]: 134% (inactive)
- percent response (vesicle binding) (response, at 7.7 µM): 293%

SMILES: COCCCN1CCc2[nH]c(=S)[nH]c(=O)c2C1
- double positive events (at 7.7 µM): 27.3%
- double positive events [1]: 2%
- percent response (vesicle binding) [1]: 16.7% (active)
- percent response (vesicle binding) (response, at 7.7 µM): 272%

SMILES: Cc1ccc(/C=N/Nc2ccc(F)cc2F)s1
- double positive events (at 7.7 µM): 17.7%
- double positive events [1]: 29.3%
- percent response (vesicle binding) [1]: 280% (inactive)
- percent response (vesicle binding) (response, at 7.7 µM): 159%

SMILES: CC(C)(C)NC(=O)CON=C1c2ccccc2-c2ccccc21
- double positive events (at 7.7 µM): 8.8%
- double positive events [1]: 30.6%
- percent response (vesicle binding) [1]: 361% (inactive)
- percent response (vesicle binding) (response, at 7.7 µM): 203%

SMILES: COc1ccccc1NS(=O)(=O)c1ccc(C)c(NC(=O)c2ccc(S(=O)(=O)N3CCCCCC3)cc2)c1
- double positive events (at 7.7 µM): 11.9%
- double positive events [1]: 35.5%
- percent response (vesicle binding) [1]: 332% (inactive)
- percent response (vesicle binding) (response, at 7.7 µM): 182%

SMILES: Cc1ccc(S(=O)(=O)N2CCN(c3ncnc4ccccc34)CC2)cc1
- double positive events (at 7.7 µM): 6.7%
- double positive events [1]: 15.5%
- percent response (vesicle binding) [1]: 103% (inactive)
- percent response (vesicle binding) (response, at 7.7 µM): 116%

SMILES: COc1cc(Cl)c(S(=O)(=O)n2cnc(C)c2)cc1Cl
- double positive events (at 7.7 µM): 9.6%
- double positive events [1]: 9.7%
- percent response (vesicle binding) [1]: 141% (inactive)
- percent response (vesicle binding) (response, at 7.7 µM): 151%

SMILES: COc1cccc(NC(=O)Nc2ccc3nc(C)c(C)nc3c2)c1
- double positive events (at 7.7 µM): 9.8%
- double positive events [1]: 8.7%
- percent response (vesicle binding) [1]: 103% (inactive)
- percent response (vesicle binding) (response, at 7.7 µM): 154%

SMILES: Cc1c(C(=O)NCCSCc2c(F)cccc2Cl)cnn1-c1ccc(Cl)cc1
- double positive events (at 7.7 µM): 19.9%
- double positive events [1]: 1.6%
- percent response (vesicle binding) [1]: 26.4% (active)
- percent response (vesicle binding) (response, at 7.7 µM): 229%

SMILES: COc1ccc([C@H]2CC(=O)C=C(c3cccc(Cl)c3)C2)cc1
- double positive events (at 7.7 µM): 37.2%
- double positive events [1]: 4.7%
- percent response (vesicle binding) [1]: 129% (inactive)
- percent response (vesicle binding) (response, at 7.7 µM): 315%

SMILES: COCCNC(=O)c1c[nH]c2ccc(OC)cc2c1=O
- double positive events (at 7.7 µM): 18.7%
- double positive events [1]: 13.1%
- percent response (vesicle binding) [1]: 154% (inactive)
- percent response (vesicle binding) (response, at 7.7 µM): 563%

SMILES: COc1ccc([C@H]2CC(=O)C=C(c3c(C)cc(C)cc3C)C2)cc1
- double positive events (at 7.7 µM): 12.5%
- double positive events [1]: 5.7%
- percent response (vesicle binding) [1]: 49.9% (active)
- percent response (vesicle binding) (response, at 7.7 µM): 132%

SMILES: CCCN1CCN(CCCNC(=O)c2cc3c(s2)-c2ccccc2OC3)CC1
- double positive events (at 7.7 µM): 22.7%
- double positive events [1]: 9.3%
- percent response (vesicle binding) [1]: 171% (inactive)
- percent response (vesicle binding) (response, at 7.7 µM): 229%

SMILES: CCOC(=O)c1sc(NC(=O)CSc2ncn[nH]2)c(C#N)c1C
- double positive events (at 7.7 µM): 36.7%
- double positive events [1]: 26.4%
- percent response (vesicle binding) [1]: 617% (inactive)
- percent response (vesicle binding) (response, at 7.7 µM): 394%

SMILES: COc1cc(CNCc2cccnc2)ccc1OCC(=O)NC1CCCCC1
- double positive events (at 7.7 µM): 18.4%
- double positive events [1]: 5.7%
- percent response (vesicle binding) [1]: 32.6% (active)
- percent response (vesicle binding) (response, at 7.7 µM): 303%

SMILES: COc1ccccc1CNC(=O)C1CCC1
- double positive events (at 7.7 µM): 33.3%
- double positive events [1]: 24.2%
- percent response (vesicle binding) [1]: 232% (inactive)
- percent response (vesicle binding) (response, at 7.7 µM): 953%

SMILES: CCn1c(=O)cc(SCC(=O)N2CCN(c3ccccc3F)CC2)c2ccccc21
- double positive events (at 7.7 µM): 17%
- double positive events [1]: 19.6%
- percent response (vesicle binding) [1]: 78.7% (inactive)
- percent response (vesicle binding) (response, at 7.7 µM): 247%

SMILES: CCOC(=O)C1(Cc2cccc(OC)c2)CCN(Cc2ccc3c(c2)OCCO3)CC1
- double positive events (at 7.7 µM): 13%
- double positive events [1]: 17.1%
- percent response (vesicle binding) [1]: 114% (inactive)
- percent response (vesicle binding) (response, at 7.7 µM): 148%

SMILES: Cc1ccc(C(=O)NC2CCCc3c2cnn3-c2ccc(F)cc2F)cn1 (stereo not given)
- double positive events (at 7.7 µM): 33.7%
- double positive events [1]: 15%
- percent response (vesicle binding) [1]: 329% (inactive)
- percent response (vesicle binding) (response, at 7.7 µM): 658%

SMILES: CN(Cc1ccccc1)C(=O)c1ccc(NC(=O)Cc2cccc(NC(=O)C3CCCN(C(=O)C4CCC4)C3)c2)cc1 (stereo not given)
- double positive events (at 7.7 µM): 7.8%
- double positive events [1]: 4.3%
- percent response (vesicle binding) [1]: 54.8% (active)
- percent response (vesicle binding) (response, at 7.7 µM): 219%
